HIF activator = HIF pathway transcriptional activation; U2OS HRE-luciferase reporter, luminescence; normalized: DMSO 0%, desferrioxamine 100%; activation, % at 7.5 µM (by protocol); hit rate 0.32% among 300,000;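 active means mean activation of at least 10% of the iron chelator positive control signal, with at least half of replicates also reaching 10%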
Platelet DG rel = modulates dense granule release in human platelets | human platelet-rich plasma, SFLLRN dense granule ATP release, luminescence | inhibition, %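 (compounds screened at 7.5 µM in platelet-rich plasma)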 | hit rate 0.22% among 300,000 | AID 1663;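 active means mean replicate score, as percent of positive control, at or above 50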
NTR1 agonist = activates human neurotensin receptor 1; activation, % at 20 µM; NTR1-U2OS beta-arrestin-GFP spot imaging, agonist mode; hit rate 0.17% among 330,000; P30989;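 active means activation at or above 40% of the spot to cytoplasm intensity ratio, with at least 20 cells analyzed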;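 further: 0% = DMSO without peptide and 100% = 100 nM NTR1 peptide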
Target sequence (P30989 whole entry, looked up): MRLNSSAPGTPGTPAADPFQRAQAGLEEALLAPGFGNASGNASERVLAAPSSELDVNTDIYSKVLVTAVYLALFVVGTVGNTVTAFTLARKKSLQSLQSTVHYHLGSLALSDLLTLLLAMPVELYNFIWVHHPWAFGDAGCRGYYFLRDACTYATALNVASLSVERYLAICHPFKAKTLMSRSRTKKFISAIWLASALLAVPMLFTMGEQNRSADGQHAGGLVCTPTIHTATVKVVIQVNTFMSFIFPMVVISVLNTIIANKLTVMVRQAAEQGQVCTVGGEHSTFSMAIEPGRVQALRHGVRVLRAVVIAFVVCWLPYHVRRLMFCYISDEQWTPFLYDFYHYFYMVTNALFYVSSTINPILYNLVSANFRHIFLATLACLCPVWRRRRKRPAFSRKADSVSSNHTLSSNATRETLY
Active calls of the source: *; ? = inconclusive; · = no result given. A selection: hits, their analogues and other compounds. The true share with any hit is near 0.63%.

SMILES	HIF activator	Platelet DG rel	NTR1 agonist
Cc1ccc(C(=O)N/C(=C/c2ccc(N(C)C)cc2)C(=O)NCC2CCCO2)cc1 (stereo not given)	0.0	-1.6	-0.1
O=C(Cn1cnc([N+](=O)[O-])n1)N/N=C/c1ccccc1O	5.8	-1.0	0.4
O=C(CNC(=O)C(c1ccccc1)c1ccccc1)N/N=C/c1ccc(O)cc1O	11.3*	0.1	1.5
COc1ccc(/C=N/NC(=O)c2cc[n+]([O-])cc2)cc1O	0.2	12.9	14.0
Cc1nc(SCC(=O)Nc2ccc(CN3CCCC3)cc2)c2c(C)c(C)sc2n1	·	·	6.8
CCN(CC)C(=O)Cn1cc(C(=O)C(=O)N2CCN(c3ccccc3)CC2)c2ccccc21	0.0	-7.8	1.0
CCCOc1ccc(CNC(=O)c2ccc3c(c2)N(CC)CCS3)cc1	-0.1	96.3*	3.2
COc1cc2c3nnc(-c4ccc(F)cc4)c-3cn(Cc3cccc(C)c3)c2cc1OC	0.2	9.5	124.0*
COc1cc(N/N=C/c2ccccc2O)ncn1	10.1*	-3.1	-0.9
CN(C(=O)c1cc(S(=O)(=O)N2CCc3ccccc32)cn1C)C1CCCCC1	-0.1	58.0*	0.0
Cc1[nH]n(-c2ccccc2)c(=O)c1C(C[N+](=O)[O-])c1ccccc1Cl (stereo not given)	0.3	-10.9	2.1
CC1(c2ccccc2)NC(=O)N(CC(=O)N2CCN(S(=O)(=O)c3cccs3)CC2)C1=O (stereo not given)	0.7	-2.2	0.7
COC(=O)Cc1cc(=O)[nH]c(/N=C(\N)Nc2ccc(C)cc2C)n1	-0.1	-0.4	-0.5
Cc1cc(C)cc(-n2c(C)cc(/C=N/NC(=O)CSc3ncccn3)c2C)c1	-0.2	-4.7	1.3
CC(C(=O)Nc1ccccc1-c1ccccc1)N(C)Cc1nc2ccccc2c(=O)[nH]1 (stereo not given)	57.0*	1.1	1.3
CCCC(O)(CCC)C(=O)NN1CCCCC1	-0.4	-1.1	1.2
Cc1ccc(C(C[N+](=O)[O-])Sc2ccc(N)cc2)cc1 (stereo not given)	2.6	6.4	54.4*
O=C(Cc1ccccc1)c1c[nH]c(C(=O)C(Cl)(Cl)Cl)c1	2.9	-1.7	-0.8
O=C(CCCCCNC(=O)c1ccccc1)N/N=C/c1ccc(O)cc1O	-0.4	-2.4	-0.3
CN(C)c1ccc(/C=C2/NC(=O)NC2=O)cc1	0.2	1.3	0.3
COc1ccc2[nH]c(C(=O)N/N=C/c3ccc(O)cc3O)cc2c1	25.1*	13.6	2.0
O=C1NC(=O)/C(=C/c2ccc(OS(=O)(=O)c3ccc(F)cc3F)cc2)N1	41.1*	7.2	6.3
COc1cccc(/C=N/Nc2ccnc(=O)[nH]2)c1O	0.1	?	0.1
COC(=O)c1c(NC(=O)CN(C)CC(=O)Nc2ccc(C)cc2)sc2c1CCC(C)C2 (stereo not given)	·	·	15.6
Cc1ccc(NC(=O)N2CCCC(c3ccccc3)C2)cc1 (stereo not given)	0.0	0.8	-0.9
SMILES	HIF activator	Platelet DG rel	NTR1 agonist
Cc1cc(C)n(-c2nc(NC(C)C)nc(NC(C)C)n2)n1	0.5	11.7	1.7
COC(=O)c1ccccc1NC(=O)Nc1ccc2c(c1)OCO2	1.9	73.7*	-1.2
CCOC(=O)N1CCC(N2C(=O)c3ccccc3C2Nc2cc(OC)c(OC)c(OC)c2)CC1 (stereo not given)	0.0	63.9*	0.1
Cc1ccc(C2=N/C(=C\c3cccc(F)c3)C(=O)O2)cc1	0.3	8.3	0.3
Fc1cc(Br)ccc1NC(=S)Nc1ccccc1	2.4	-5.2	1.9
CCCCn1c(N)c(N(Cc2ccccc2OC)C(=O)C(C)Oc2ccc(F)cc2)c(=O)[nH]c1=O (stereo not given)	-1.6	-1.8	-0.2
COc1cc2c(cc1OC)-c1cc(Nc3ccc(C(=O)O)cc3)nc(=O)n1CC2	-1.1	5.4	0.4
COc1cc2c(cc1OC)C(C(=O)Nc1ccc3c(c1)OCCO3)C1c3ccccc3CCN1C2=O (stereo not given)	1.4	-2.3	2.5
Cc1ccc(Nc2nnc(-c3ccccc3N)o2)cc1C	12.8*	-5.2	-1.3
NC(=O)C1(N2CCCCC2)CCN(C(=O)Nc2ccccc2C(F)(F)F)CC1	-0.3	53.5*	1.5
CC(C)[C@H](NC(=O)c1ccco1)C(=O)OCc1cc(=O)n2c(n1)sc1ccccc12	20.2*	0.6	3.5
COc1cc2c(cc1OC)-c1cc(NC3CCCCCC3)nc(=O)n1CC2	-0.1	82.2*	-0.7
C/C(=N\NC1=NCCN1)c1ccc(N)c([N+](=O)[O-])c1	0.4	2.1	-0.4
N/C(=N\OC(=O)c1ccc2ccccc2c1)c1ccccn1	-3.7	66.0*	3.5
CC1CC(=O)Nc2ccccc2N1S(=O)(=O)c1ccc(Br)cc1 (stereo not given)	0.4	-6.4	-0.9
COc1cccc(N2C(=NC(=O)CCC3CCCC3)SC3CS(=O)(=O)CC32)c1 (stereo not given)	0.0	1.8	1.0
O=C(COc1ccccc1[N+](=O)[O-])Nc1ccc2oc(=O)ccc2c1	0.0	4.4	-1.1
CCCCC1CCC(C(=O)N(C)CC(=O)Nc2cccc(F)c2)CC1 (stereo not given)	-0.2	-46.2	5.9
O=C(NC1CCCCC1)C(c1ccccn1)N(C(=O)c1csnn1)c1ccccc1F (stereo not given)	0.0	0.0	-1.5
CCC(=O)N1CCN(c2ccc(NC(=O)c3cc4ccccc4o3)cc2Cl)CC1	0.7	2.8	36.9
Oc1cccc(C(Nc2nccs2)c2ccc3cccnc3c2O)c1 (stereo not given)	35.2*	3.1	2.7
COc1ccc(/C=N\Nc2ccccn2)c(OC)c1	5.7	7.8	0.2
COc1cccc(/C=N/Nc2ccccc2C(=O)O)c1O	4.1	9.1	-0.7
CCOC(=O)c1c(N2CCCCC2)c2ccccc2[nH]c1=O	-0.2	70.1*	4.0
C/C(CCc1ccco1)=N\NC(=O)CNc1cccc2ccccc12	0.2	4.1	-0.8
SMILES	HIF activator	Platelet DG rel	NTR1 agonist
CCOC(=O)c1cnc(-n2nc(C)cc2C)nc1NNc1nc(-c2ccccc2)cc(-c2ccccc2)n1	18.4*	-1.6	6.2
COc1cc2c3nnc(-c4ccccc4)c-3cn(Cc3ccc(F)cc3)c2cc1OC	-0.4	3.9	12.0
Cc1cccc(CCNS(=O)(=O)c2cc3c(cc2C)NC(=O)CO3)c1	-0.1	-14.6	0.0
OCCc1ccc(-c2ccc(Cl)cc2)o1	0.4	-2.1	-0.1
COc1cc2c3c(c1)c(C1=NC(=S)NC1=O)c(O)n3C(C)(C)C=C2C	-0.6	7.3	1.0
CCN(CC)CC(=O)Nc1ccc(-c2nc3cc(NC(=O)CN(CC)CC)ccc3o2)cc1	3.0	-1.0	0.7
CCN1CNC(=S)N(CCc2ccccc2)C1	-0.1	-21.9	2.3
CN(CCCC1CCCC1)C(=O)c1cc(COc2ccc(F)c(F)c2)on1	-0.2	-1.6	2.0
CC(C(=O)N1CC2(C)CC1CC(C)(C)C2)N1C(=O)c2ccccc2C1=O (stereo not given)	-0.3	-2.9	0.3
Cc1no[n+]([O-])c1COc1cccc(/C=N/Nc2nncn2N)c1	0.8	11.1	2.3
CC(C)COc1cccc(C(=O)NNC(=O)C2COc3ccccc3O2)c1 (stereo not given)	25.5*	2.6	-0.1
O=C(NCCN1CCOCC1)c1sc2cc(Cl)ccc2c1Cl	1.4	1.4	-0.4
O=C(COc1ncnc2cc([N+](=O)[O-])ccc12)N(CCc1ccccc1)Cc1ccccc1	-0.3	-8.3	-0.5
COC(=O)N=Nc1c(O)[nH]c2ccc(Br)cc12	1.4	4.3	3.5
O=C(C[n+]1ccn(CCCNP2(=O)C=C(c3ccccc3)OC(c3ccccc3)=C2)c1)c1cccs1	101.2*	3.0	-0.4
COc1cc(N/N=C/c2ccc(N(C)C)cc2)ncn1	-1.3	57.2*	0.1
Cc1ccc(NC(=O)CN2C(=O)NC3(CCc4ccccc43)C2=O)cc1Cl (stereo not given)	-0.4	18.3	0.9
